KB-V1 MDR tox: qHTS assay for MDR1-selective chemotherapeutics: Primary screen using the drug-selected MDR subline cells KB-V1. 400,000 tested, 3.4% active. AID 1347076, 2019. Potency, µM (highest dose often 46.1 µM), actives largely listed as cytotoxic. KB-V1 MDR cells viability, CellTiter-Glo, 72 h; note: % is set by controls: 0 for no effect and ±100 for the full control effect; nearly all actives have a fitted effect of over 60% in size
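Cells of the MDR subline KB-V1 are plated, dosed with compound at multiple concentrations, and incubated 72 h at 37 degrees C; CellTiter-Glo is then added and luminescence read after 10 min.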
ELG1 DNA repair: qHTS screen for small molecules that inhibit ELG1-dependent DNA repair in human embryonic kidney (HEK293T) cells expressing luciferase-tagged ELG1; 330,000 tested, 2.3% active; Potency, µM (doses to about 46.1 µM), for inactives: top-dose activity change, negative = inhibition, actives largely listed as inhibitors; HEK293T ELG1-luciferase reporter, luminescence, 16 h; DNA damage induced by 5-fluorouridine; note: % is set by controls: 0 for no effect and ±100 for the full control effect; nearly all actives have a fitted effect of over 55% in size
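Quantitative HTS, concentration-response format. 2,000 cells/well co-treated with 5-fluorouridine and compound, 16 hr in 5% CO2 at 37 °C; ONE-Glo luminescence read after 30 min.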
KB-3-1 cytotox: qHTS assay for MDR1-selective chemotherapeutics: Primary screen using the parental adenocarcinoma cell KB-3-1 | 400,000 tested, 1.4% active | KB-3-1 viability, CellTiter-Glo ATP luminescence, 72 h | Potency, µM (doses to about 46.1 µM), usual class: cytotoxic; note: % is set by controls: 0 for no effect and ±100 for the full control effect; nearly all actives have a fitted effect of over 60% in size
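Using CellTiter-Glo luminescence, growth of non-resistant KB-3-1 adenocarcinoma cells is assessed 72 h after pin-tool compound addition at 37 °C. Normalized responses across the concentration series yield fitted curves.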
SW480 rerep: A quantitative high throughput screen for small molecules that induce DNA re-replication in SW480 colon adenocarcinoma cells | Potency, µM (highest dose often 46.1 µM), inactives show top-dose re-replication activation, usual class: activators | SW480 DNA re-replication, Hoechst DNA content imaging, 48 h | AID 624297, 2012 | 340,000 tested, 1.8% active; note: % of control where 0% means no effect; nearly all actives have a fitted effect of over 55% in size
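Treated cells incubate 48 hr (37 C, 5% CO2), are stained 40 min with Hoechst, and nuclear fluorescence is enumerated; a rise in nuclei with high DNA signal marks re-replication.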
MCF10A rerep: A quantitative high throughput screen for small molecules that induce DNA re-replication in MCF 10a normal breast cells; Potency, µM (top dose mostly 46.1 µM), for inactives: at the highest dose activity, positive = re-replication, actives largely listed as activators; AID 624296, 2012; MCF 10A DNA re-replication, Hoechst nuclear intensity, 48 h; 350,000 tested, 2.9% active; note: % of control where 0% means no effect; nearly all actives have a fitted effect of over 50% in size
* = called active by the depositor; i = inactive; u = inconclusive; x = no result given. This is a sample that favours compounds with a hit; in the whole collection about 8.2% have one here. Calls come from the whole dose curve; as a rule, active = well fitted curve in the direction sought with a large enough effect; inconclusive = small, poorly fitted or top-dose-only effect, or another doubt; inactive = no such curve, though single readings can be large; an effect the other way counts as inactive or inconclusive. Potency is the fitted concentration of half-maximal effect.

SMILES	KB-V1 MDR tox	ELG1 DNA repair	KB-3-1 cytotox	SW480 rerep	MCF10A rerep
Oc1c(Cl)cc(Cl)cc1/C=N/Nc1ncc(Br)cn1	i	u	u	0.16µM*	u
COC(=O)c1cc2oc3ccccc3c2n1CC(=O)Nc1ccc(C)cc1Cl	u	x	i	x	x
Cc1ccc2oc(=O)c3cnn(CC(=O)N4CCN(c5ccc(F)cc5)CC4)c3c2c1	i	x	i	x	x
Cc1ccc2cc3c(nc2c1)OCC3	i	u	i	8.2µM*	-5%
CCOc1ccccc1C(=O)N1CCC(n2nnc3cc(C)ccc32)CC1	i	-11%	i	3%	9%
COc1ccc(C2=NN(c3ccccc3)C(c3ccc(OC)c(OC)c3)C2)cc1 (centres undefined)	i	u	u	15µM*	u
O=C(O)CC(NS(=O)(=O)c1ccc(Cl)s1)c1ccccc1 (centres undefined)	i	x	i	x	x
O=C(CCN1C(=O)/C(=C\c2ccccc2F)SC1=S)N1CCCCC1	u	0%	10µM*	u	u
Cc1cc(NCCN2CCOCC2)n2nc(C)c(-c3ccc(Cl)cc3)c2n1	23µM*	-13%	u	12%	-1%
O=C1c2oc3ccc(Cl)cc3c(=O)c2C(c2cccnc2)N1Cc1ccco1 (centres undefined)	x	12%	x	x	x
COc1ccc2oc3cc(C)[n+]([O-])c(-c4ccc(C)cc4)c3c2c1	5.8µM*	u	u	u	16%
CCOC(=O)C1=C(N)n2c(s/c(=C\c3ccco3)c2=O)=C(C(=O)OC(C)C)C1c1ccco1 (centres undefined)	i	u	i	15%	3%
CCOc1cccc2cc(C(=O)NCc3ccc(C)cc3)c(=N)oc12	i	5%	i	3%	0%
Cc1ccc(S(=O)(=O)N2CN(Cc3ccco3)c3nc4ccccc4nc32)cc1	i	-6%	i	8%	15%
Cc1cn([C@H]2C[C@H](O)[C@@H](CNC=O)O2)c(=O)[nH]c1=O	i	x	i	x	x
Cc1nc(NS(=O)(=O)c2ccccc2)sc1C(C)(C)C	18µM*	6%	i	-138%	-1%
Cc1[nH][nH]c(=O)c1C(c1ccc(-c2ccc(C(=O)O)cc2)o1)c1c(C)[nH][nH]c1=O	i	-18%	i	2%	-8%
Cc1cc2oc(=O)cc(Cn3ncc(Cl)c(Cl)c3=O)c2cc1Cl	u	u	13µM*	2.6µM*	7.3µM*
Cc1ccc(SCC(=O)OCC(=O)NCCc2ccc(S(N)(=O)=O)cc2)c(C)c1	i	5%	i	-7%	0%
Cc1[nH]n2c(=O)c3c(nc2c1-c1ccc(F)cc1)CCCC3	i	-10%	u	-3%	-9%
CCn1c(CN2CCOCC2)nnc1SCC(=O)Nc1cccc(C)c1	i	1%	i	-29%	-6%
Cc1ccc(C(=O)N2CCC(C(=O)c3c(C)cc(C)cc3C)CC2)cc1	i	16µM*	i	3%	9%
COc1ccc(-n2c(C)cc(C(=O)CSc3ccc(NC(C)=O)cc3)c2C)cc1	u	7%	i	13%	16µM*
COc1ccc(-c2cc(C(F)(F)F)nc(SCC(=O)N(C)Cc3ccccc3)n2)cc1	i	x	i	x	x
COc1ccc2c(c1)C(CC(C)=O)N(c1ccc(-c3cccs3)cc1)C(c1ccsc1)=C2 (centres undefined)	i	x	10µM*	x	x
SMILES	KB-V1 MDR tox	ELG1 DNA repair	KB-3-1 cytotox	SW480 rerep	MCF10A rerep
Cc1ccc(OCCCCn2ccnc2)c(Cl)c1	21µM*	u	i	0%	2%
O=C(CN(c1ccc(Br)cc1)S(=O)(=O)c1ccc(Cl)c([N+](=O)[O-])c1)NCC1CCCO1 (centres undefined)	u	x	i	u	16µM*
COCc1c(C(=O)OCC(=O)N2c3ccccc3CC2C)oc2ccccc12 (centres undefined)	i	-1%	i	-17%	5%
NC(=O)C1CCN(c2ncnc(-c3ccc4c(c3)OCCCO4)n2)CC1	i	x	i	x	x
O=C(O)C1CC(Br)C(Br)CC1C(=O)O (centres undefined)	i	x	i	x	x
CC(=O)c1cc2c(cc1NC(=O)CN(C)S(=O)(=O)c1cccs1)OCO2	i	-2%	u	-29%	u
COc1ccc(C2CC(c3ccccc3OC(C)=O)=NN2C(=O)/C=C/c2ccccc2)cc1 (centres undefined)	i	u	i	1%	9%
CCCCCCCC1CC(/C(C)=N/NC(N)=O)OC1=O (centres undefined)	i	-1%	i	0%	u
c1ccc(Cn2nnc3c(N4CCC5(CC4)OCCO5)ncnc32)cc1	i	-28%	i	0%	3%
CCCCNC(=O)c1cc2c(-c3ccc(Cl)cc3)nn(C)c2s1	i	-3%	i	3%	u
Cc1sc2ncnc(OCC(=O)c3ccc(S(=O)(=O)N4CCCC4)cc3)c2c1C	4.6µM*	u	u	4%	6%
O=C(NCc1c(Cl)cccc1Cl)c1[nH]c(C(F)(F)F)nc1-c1ccccc1	i	x	i	x	x
CCOc1ccc(-c2cn3c(n2)sc2cc(C(=O)NCCCN4CCCCCC4)ccc23)cc1	u	x	i	x	x
CC1C(c2ccccc2)OCCN1C(=S)NC(=O)c1ccccc1 (centres undefined)	i	x	i	x	x
COc1ccc(C2C(C#N)=C(N)Oc3cccc(O)c32)cc1 (centres undefined)	i	-2%	i	-19%	u
Cc1cc(C)c(S(=O)(=O)Nc2ccccc2)c(C)c1	18µM*	x	i	4%	9%
CC(C)(C)C(=O)c1c(N)[nH]c(C(=O)c2ccccc2)c1-c1cc2ccccc2nc1Cl	i	x	i	x	x

Source: PubChem (National Center for Advancing Translational Sciences (NCATS))
